Common to all, as to assay: NCI-60 one-dose screen, 48 h (100 = growth as untreated, 0 = no growth, -100 = all killed)
Conditions in all cases: 10 µM unless noted

For assay [1], the system named is NCI-H23 lung.
In assay [2] the test system is NCI-H226 lung.
The test system of assay [3] is NCI-H322M lung.
In assay [4] the test system is HOP-62 NSCLC.
Assay [5] has as its system NCI-H460 lung.
The subject of assay [6] is HOP-92 NSCLC.
In assay [7] the test system is NCI-H522 lung.
The subject of assay [8] is A549/ATCC NSCLC.
Assay [9] relates to 786-0 renal.
Assay [10] deals with DU-145 prostate.
The test system of assay [11] is K-562 leukemia.
Assay [12] relates to MALME-3M melanoma.
The subject of assay [13] is MDA-MB-231 breast.
In assay [14] the test system is RXF 393 renal.
The subject of assay [15] is SF-268 CNS.
In assay [16] the test system is SF-295 CNS.
The subject of assay [17] is SF-539 CNS.
For assay [18], the system named is UACC-257 melanoma.
Assay [19] concerns M14 melanoma.

Growth data for eight molecules are collected here from PubChem BioAssay (NCI).

Each structure is given as a SMILES string. Compounds without any hit were thinned out: in the full panel of roughly 83,000, 20% have a hit.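 Step 1: grow cells in 96-well plates. Step 2: add test compound at a single concentration. Step 3: incubate 48 h. Step 4: record percent growth.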 Unmarked numbers belong to inactive results. The source made the active and inactive calls. How the source made its calls: active means growth percent below 10; inactive means the rest.

`O=S(=O)(NCCNc1cc(-c2c(-c3cccc(O)c3)nc3sccn23)ccn1)c1ccc(Cl)cc1`: the growth was 79.1% in assay [1]; 62.4% in assay [2]; 86% in assay [3]; 103% in assay [4]; 58.3% in assay [5]; 74.7% in assay [6]. The growth in assay [7] was 66.1%; in assay [8], 57.6%; in assay [9], 62.1%; in assay [10], 67.8%; in [11], 42.5%; in assay [12] it was 94%. In addition, the growth is 80.6% in assay [13]; 71.7% in [14]; 47.9% in assay [15]; 85% in [16]; 91.8% in assay [17]; 95.2% in assay [18]. In addition, the growth in assay [19] was 68.2%.

On to `CCN(CC)CCOC(=O)N1c2ccccc2Sc2ccccc21`, for which the growth is 104% in [1]; 95.2% in assay [2]; 89.7% in assay [3]; 88.7% in assay [4]; 103% in [5]; 73.1% in assay [6]. Further, the growth in assay [7] is 68.7%; in [8], 88.9%; in [9], 91.4%; in assay [10], 99.9%; in [11] it was 90.7%; in assay [12], 91.4%. For the same molecule, the growth in assay [13] was 81.9%; in assay [14], 98.3%; in assay [15], 102%; in [16], 93.8%; in assay [17], 100%; in assay [18] it was 102%. Moreover, the growth in [19] was 93.4%.

In the case of `CCCn1nc(-c2ccccc2)c2c(-c3ccccc3)onc2c1=O`, the growth in [1] was 85.6%; in [2], 87.5%; in assay [3], 95.4%; in assay [4] it was 74.2%; in [5], 98.1%; in assay [6], 75.6%. The growth in assay [7] was 62.6%; in [8], 89%; in assay [9], 94.1%; in [10], 104%; in assay [11] it was 29.1%; in [12] it was 96.5%. In addition, the growth in assay [13] was 81.6%; in assay [14], 90.2%; in assay [15], 89.2%; in [16] it was 74.3%; in assay [17], 85%; in assay [18], 112%. In assay [19], the growth is 57.2%.

`Cc1cnc(Nc2ccc(OCCN3CCCC3)cc2)nc1NCc1ccco1`: the growth in assay [1] is 70.9%; in [2] it was 45.8%; in assay [3], 81.9%; in assay [4] it was 60.4%; in [5], 72.8%; in [6], 54.8%. For the same molecule, the growth was 70.1% in [7]; 76.3% in assay [8]; 60.7% in [9]; 83.8% in assay [10]; 12.9% in assay [11]; 105% in assay [12]. Also, the growth in assay [13] is 55.6%; in assay [14] it was 48%; in assay [15], 68.5%; in assay [16], 84%; in assay [17], 68.7%; in assay [18], 96%. Further, the growth in [19] was 96.3%.

For the molecule `O=C1Nc2ccc(Cl)cc2/C1=N/N=C/c1c[nH]c2ccccc12`, the growth was 86.1% in assay [1]; 81.9% in assay [2]; 75.5% in [3]; 80.4% in assay [4]; 72% in [5]; 93.1% in assay [6]. The growth in assay [7] is 73.2%; in assay [8], 87.2%; in [9], 95.8%; in [10], 64.2%; in [11] it was 88.4%; in [12] it was 82.8%. Also, the growth in assay [13] was 64.3%; in assay [14], 62.7%; in assay [15] it was 76.2%; in assay [16] it was 103%; in [17] it was 82.6%; in assay [18], 98.8%. The growth in assay [19] was 72%.

`Fc1ccc(Nc2ccc3cc(OCCCN4CCOCC4)ccc3n2)cc1F`: the growth was 55.7% in [1]; 76.8% in assay [2]; 71.4% in assay [3]; 65.9% in assay [4]; 36.6% in assay [5]; 52.8% in assay [6]. The growth is -21.4% (active) in assay [7]; 42.9% in assay [8]; 48.6% in assay [9]; 64.2% in [10]; -12% (active) in assay [11]; 42.6% in [12]. The growth is -40.9% (active) in assay [13]; 61.1% in [14]; 59.3% in assay [15]; 19.7% in assay [16]; 37.5% in assay [17]; 30.4% in [18]. Also, in assay [19], the growth was -6.62% (active).

For `O=C(Oc1ccc([N+](=O)[O-])cc1)c1ccc(CBr)cc1`, the growth in assay [1] was 98.5%; in assay [2], 106%; in assay [3], 100%; in assay [4] it was 139%; in [5], 100%; in assay [6], 88.5%. Also, the growth in assay [7] is -21.2% (active); in [8], 97.9%; in assay [9], 108%; in assay [10] it was 107%; in assay [11], 86.7%; in [12], 97.9%. Further, the growth in [13] was 84.8%; in assay [14], 114%; in assay [15], 100%; in assay [16] it was 103%; in assay [17], 97%; in [18] it was 92.6%. Besides, in [19], the growth was 105%.

In the case of `CCNCCNc1cc(-c2ccc(F)cc2)c(C#N)c2nc3ccccc3n12`, the growth was 77.8% in assay [1]; 93.1% in assay [2]; 66.3% in assay [3]; 75.6% in [4]; 3.07% (active) in assay [5]; 52.1% in [6]. Further, the growth in assay [7] was 64.3%; in assay [8], 46%; in assay [9], 57.9%; in assay [10], 46.4%; in assay [11], -19.1% (active); in assay [12], -60.1% (active). Moreover, the growth was 17.9% in [13]; 29.7% in [14]; 53.8% in [15]; 38.5% in [16]; -88.4% (active) in assay [17]; -76.8% (active) in [18]. In [19], the growth is -64.1% (active).
